# Data published in the supplement of paper PMC8728848.
# The entries come from a sample that favours the strongest signals as a whole.
# B1: PA-IL (Pseudomonas aeruginosa) (protein)
# chain: AWKGEVLANNEAGQVTSIIYNPGDVITIVAAGWASYGPTQKWGPQGDREHPDQGLICHDAFCGALVMKIGNSGTIPVNTGLFRWVAPNNVQGAITLIYNDVPGTYGNNSGSFSVNIGKDQS
# Tests used:
# Assay in all cases: glycan array binding signal (z-score within array); higher = stronger binding
# Details in all cases: glycan notation: IUPAC condensed, linker removed
# Fuc(a1-2)Gal(b1-3)GlcNAc = molecular target: Fuc(a1-2)Gal(b1-3)GlcNAc
# Method in brief: (§1)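 Columns mapping to the same glycan were averaged after glycan names were converted to IUPAC-condensed notation. The data come from 3228 arrays in the Consortium for Functional Glycomics database, limited to those with an available protein sequence. Binding is reported as a within-array Z-score averaged across arrays of one protein sequence and across linkers.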
# [1] = molecular target: Fuc(a1-2)[Gal(a1-4)]Gal(b1-4)GlcNAc
# Method in brief: as §1
# [2] = molecular target: Fuc(a1-2)[GalNAc(a1-3)]Gal(b1-4)Glc
# Method in brief: as §1
# [3] = molecular target: Fuc(a1-2)[GalNAc(a1-3)]Gal(b1-4)GlcNAc
# Method in brief: as §1
# [4] = molecular target: Fuc(a1-2)[GalNAc(b1-3)]Gal
# Method in brief: as §1
# Gal(a1-2)Gal = molecular target: Gal(a1-2)Gal
# Method in brief: as §1
# Gal(a1-3)Gal(b1-4)Glc = molecular target: Gal(a1-3)Gal(b1-4)Glc
# Method in brief: as §1
# [5] = molecular target: Gal(a1-3)Gal(b1-4)[Fuc(a1-3)]GlcNAc
# Method in brief: as §1
# [6] = molecular target: Gal(a1-3)[Gal(a1-4)]Gal(b1-4)GlcNAc
# Method in brief: as §1
# Gal(a1-4)GlcNAc = molecular target: Gal(a1-4)GlcNAc
# Method in brief: as §1
# Gal(a1-6)Glc = molecular target: Gal(a1-6)Glc
# Method in brief: as §1
# Gal(b1-3)Gal = molecular target: Gal(b1-3)Gal
# Method in brief: as §1
# [7] = molecular target: Gal(b1-4)GlcNAc(b1-6)Gal(b1-4)GlcNAc(b1-6)GalNAc
# Method in brief: as §1
# Glc(a1-4)Glc = molecular target: Glc(a1-4)Glc
# Method in brief: as §1
# GlcA(b1-3)Gal = molecular target: GlcA(b1-3)Gal
# Method in brief: as §1
# [8] = molecular target: GlcNAc(a1-3)Gal(b1-4)GlcNAc
# Method in brief: as §1
# [9] = molecular target: Man(a1-2)Man(a1-2)Man(a1-6)[Man(a1-3)]Man
# Method in brief: as §1
# Man(a1-2)Man(a1-3)Man = molecular target: Man(a1-2)Man(a1-3)Man
# Method in brief: as §1
# [10] = molecular target: Man(a1-2)Man(a1-3)[Man(a1-2)Man(a1-6)]Man(a1-6)[Man(a1-2)Man(a1-2)Man(a1-3)]Man(b1-4)GlcNAc(b1-4)GlcNAc
# Method in brief: as §1
# [11] = molecular target: Man(a1-2)Man(a1-6)[Man(a1-3)]Man(a1-6)[Man(a1-2)Man(a1-2)Man(a1-3)]Man(b1-4)GlcNAc(b1-4)GlcNAc
# Method in brief: as §1
# [12] = molecular target: Neu5Ac(a2-3)Gal(b1-3)[Neu5Ac(a2-6)]GalNAc
# Method in brief: as §1
# Neu5Gc(a2-3)Gal(b1-4)Glc = molecular target: Neu5Gc(a2-3)Gal(b1-4)Glc
# Method in brief: as §1
binder,measurement,setting,value
B1,glycan array binding signal (z-score),Fuc(a1-2)Gal(b1-3)GlcNAc,-0.365
same,glycan array binding signal (z-score),[1],3.69
same,glycan array binding signal (z-score),[2],0.183
same,glycan array binding signal (z-score),[3],0.174
same,glycan array binding signal (z-score),[4],-0.363
same,glycan array binding signal (z-score),Gal(a1-2)Gal,4.77
same,glycan array binding signal (z-score),Gal(a1-3)Gal(b1-4)Glc,3.73
same,glycan array binding signal (z-score),[5],4.11
same,glycan array binding signal (z-score),[6],3.92
same,glycan array binding signal (z-score),Gal(a1-4)GlcNAc,3.15
same,glycan array binding signal (z-score),Gal(a1-6)Glc,1.53
same,glycan array binding signal (z-score),Gal(b1-3)Gal,-0.271
same,glycan array binding signal (z-score),[7],0.234
same,glycan array binding signal (z-score),Glc(a1-4)Glc,-0.365
same,glycan array binding signal (z-score),GlcA(b1-3)Gal,-0.365
same,glycan array binding signal (z-score),[8],-0.365
same,glycan array binding signal (z-score),[9],-0.365
same,glycan array binding signal (z-score),Man(a1-2)Man(a1-3)Man,-0.365
same,glycan array binding signal (z-score),[10],-0.357
same,glycan array binding signal (z-score),[11],-0.364
same,glycan array binding signal (z-score),[12],-0.365
same,glycan array binding signal (z-score),Neu5Gc(a2-3)Gal(b1-4)Glc,-0.364
